Assay outcomes (PubChem)
A selection: hits, their analogues and other compounds. The true share with any hit is near 2.1%.
TDP43 rescue: TDP-43 toxicity inhibition in yeast; 410,000 compounds, 1.8% hits; AID 652104; Potency, µM (highest dose often 46.1 µM), for the others: at the highest dose growth rescue (activation), usual class: activators; TDP-43 expressing yeast growth rescue, BacTiter-Glo, 24 h; also: % of control where 0% means no effect; nearly all actives have a fitted effect of over 50% in size
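Yeast cells expressing TDP-43 under galactose induction are exposed to compounds for 24 hr at 30 deg C. BacTiter-Glo luminescence measures growth, so protective compounds score as activators.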
FUS suppressor: rescues growth of FUS-expressing yeast; S. cerevisiae FUS-expressing, growth rescue, OD600, 24 h; Potency, µM (titrated, usually from 76.6 µM), hits mostly activators; 390,000 compounds, 0.24% hits; AID 1347120;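 also: plate controls were DMSO vehicle for no effect and reference control for full effect; nearly all actives have a fitted effect of over 55% in size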
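Compound concentration series was pinned onto galactose-induced FUS-expressing yeast seeded at OD 0.005. Plates sat 24hr at 30C; absorbance at 600 nm gave growth. DMSO served as background control.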
aSyn yeast inh: inhibitors of alpha-synuclein toxicity in yeast. 370,000 compounds, 0.14% hits. AID 652106. Yeast expressing alpha-synuclein, growth rescue, BacTiter-Glo, 24 h. Potency, µM (titrated, usually from 46.1 µM), for inactives: at the highest dose growth rescue (activation), most hits filed as activators; also: % of control where 0% means no effect; nearly all actives have a fitted effect of over 65% in size
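Galactose-induced alpha-syn yeast (OD600=0.02, raffinose-pregrown) + pinned cpd, 24 hr, 30 deg C; growth by BacTiter-Glo luminescence. Growth restoration scores as activation.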
Abeta rescue: compounds reversing amyloid beta toxicity in yeast; Potency, µM (series often up to 46.1 µM), actives largely listed as activators; AID 1347071; 410,000 compounds, 0.063% hits; yeast expressing A-beta42, growth rescue, OD600, 48 h; response scale: 0% DMSO, 100% iron-clioquinol control; also: nearly all actives have a fitted effect of over 55% in size
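Yeast growth medium received pinned compounds, then yeast cells expressing toxic A-beta were added; plates incubated at 30 C for 48 hr. Growth read as absorbance at 600 nm, normalized to DMSO and equimolar FeCl3 plus clioquinol controls.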
The depositor's hits bear a star; i = inactive; u = inconclusive; x = no result shown; [ ] = remark or other dose. Calls follow the shape of the dose curve; as a rule, active = well fitted curve in the direction sought with a large enough effect; inconclusive = small, poorly fitted or top-dose-only effect, or another doubt; inactive = no such curve, though single readings can be large; an effect the other way counts as inactive or inconclusive. Potency is read from the fitted curve at half-maximal effect.

SMILES	TDP43 rescue	FUS suppressor	aSyn yeast inh	Abeta rescue
OC(c1ccc(F)c(F)c1)c1nc(-c2ccc3c(c2)OCO3)cs1 (stereo not drawn)	22.4µM*	i	u	i
COc1ccccc1N1CCN(C(=O)c2cccs2)CC1	20.8%	i	2.4%	i
Cc1onc(-c2c(F)cccc2Cl)c1C(=O)c1ccccc1	0.0%	i	16.8%	u
Cc1nc(Nc2nc3c(c(=O)[nH]2)CCC3)nc2ccccc12	14.1µM*	i	11.2µM*	i
CCCCN(CC)CCCNC(=O)Nc1sc2nc3n(c(=O)c2c1C)CCC(C)CC3 (stereo not drawn)	2.3%	i	x	i
Cc1ccc(CN(C)C(=O)c2cccc(S(=O)(=O)N3CCc4ccccc4C3)c2)o1	35.5µM*	i	1.6%[1.84 µM]	i
Cc1ccc(C(C)C)c(OCC(=O)Nn2c(C)nc3ccccc3c2=O)c1	14.1µM*	i	5.0%	i
O=C(c1ccc(CSc2nc3ccncc3n2Cc2cccc(F)c2)cc1)N1CCCCC1	-3.8%	i	x	i
COc1ccc(OC)c(NC(=O)Cn2nc3c(cc2=O)CCCC3)c1	-0.5%	i	x	i
CC1=NN(/C(=N\c2nnc(C)s2)Nc2ccc(C)cc2)[C@H](c2ccc(C)cc2)S1	12.6µM*	i	4.8%	i
O=C(C1CCCCC1)N1CCN=C1SCc1cccc([N+](=O)[O-])c1	17.8µM*	i	-13.8%	i
Cc1ccc(CNC(=O)c2c(C)oc3nc(C)nc(N4CCOCC4)c23)cc1	2.9%	i	x	i
CC(Oc1ccc(F)cc1)C(=O)Nc1nc(-c2ccc(F)cc2)ns1 (stereo not drawn)	u	i	x	i
O=C(c1ccoc1)N1CCN(c2cc(-c3ccco3)nc3cc(-c4ccccc4)nn23)CC1	20µM*	u	-9.7%	i
N#Cc1ccccc1OCC(=O)Nc1ccc2c(c1)OCCCO2	12.6µM*	i	16.8%	i
O=C(O)C1C2C=CC(C2)C1C(=O)NCc1ccc(Cl)c(Cl)c1 (stereo not drawn)	20µM*	i	0.5%	i
CCc1ccc(-c2nc3cc(NC(=O)c4ccc(C)c(C)c4)ccc3o2)cc1	-26.7%	i	x	i
Nc1nc(Nc2ccccc2)nc(C(F)(F)F)n1	-1.4%[1.82 µM]	i	-23.6%	i
COC(=O)c1cc2oc3ccccc3c2n1Cc1ccc(C)cc1	8.1%	i	x	i
CCOC(=O)Cc1csc(NC(=O)c2ccc3ncsc3c2)n1	14.1µM*	i	-14.7%	i
CC1(C)CC(=O)C=C(NC2=CC3OC(c4ccccc4)OCC3OC2=O)C1 (stereo not drawn)	12.6µM*	x	12.6µM*	i
O=C(O)c1ccc([N+](=O)[O-])cc1-c1cc([N+](=O)[O-])ccc1C(=O)O	1.3%	i	-0.2%	i
COc1ccccc1/C=C1\SC(N2CCC(C)CC2)=NC1=O	12.6µM*	i	16.9%	i
CN1Cc2sccc2C(c2ccc(O)c(O)c2)C1 (stereo not drawn)	x	x	-3.6%	x
CCOC(=O)c1sc2ncnc(NCc3ccco3)c2c1C	20µM*	i	2.6%	u
SMILES	TDP43 rescue	FUS suppressor	aSyn yeast inh	Abeta rescue
COc1ccc(Nc2ncc(C(=O)Nc3ccc(F)cc3F)c3ccccc23)cc1	0.0%	i	x	i
CCN1CCN(C(=O)Cn2ncc3c4ccccc4n(Cc4c(C)cc(C)cc4C)c3c2=O)CC1	-1.2%	i	x	i
CC1=NN(/C(=N\c2nnc(C)s2)Nc2ccccc2)[C@H](c2cccc3ccccc23)S1	u	u	3.2%	i
O=C(OCn1ncc(Br)c(Br)c1=O)c1ccccc1Cl	6.31µM*	i	-6.6%	i
Cc1cc(Cl)ccc1NNC(=O)CCc1ccccc1	12.6µM*	i	9.7%	i
Cc1ccc(-c2nc(CS(=O)CC(=O)N3CCN(c4cccc(Cl)c4)CC3)c(C)o2)cc1 (stereo not drawn)	31.6µM*	u	x	i
Cc1ccc(C(=O)c2cnc3ccccc3c2-c2ccccc2)cc1	u	i	-9.3%	i
O=C(NCCc1ccccc1Cl)c1sc2ncccc2c1-n1cccc1	17.8µM*	u	x	i
N#Cc1cc(-c2ccccc2)oc1/N=C/c1ccccc1O	2.6%	i	0.8%	i
O=C(c1ccc(CS(=O)c2ccccc2Cl)o1)N1CCN(c2ccccc2F)CC1 (stereo not drawn)	12.6µM*	i	x	i
O=c1ccsn1Cc1ccccc1	10µM*	x	0.4%	i
CN(C)c1ccc(/C=C/c2ccnc3ccc(I)cc23)cc1	x	x	-0.8%	x
COc1ccc(NC(=O)c2c(NC(=O)COc3ccc(Cl)cc3)sc3c2CCCCC3)cc1	8.91µM*	i	x	i
CCCNc1ncnc2c1c(-c1ccccc1)cn2-c1ccccc1	22.4µM*	u	x	i
COc1ccc([N+](=O)[O-])cc1NC(=O)C(C)Sc1ccc(C)cc1 (stereo not drawn)	12.6µM*	x	9.1%	i
Cc1ccc(Cn2ncc(Cl)c(Cl)c2=O)cc1	u	x	1.3%	i
COc1ccc(OC)c(CCNC(=O)Cn2ccc3cc(S(=O)(=O)N4CCCCC4)ccc32)c1	-2.2%	35.5µM*	x	i
Cc1ccc(S(=O)(=O)Nc2cccc3cccnc23)cc1	35.5µM*	i	u	i
COC(=O)c1ccc(CSc2nnc(Nc3ccccc3OC)s2)o1	17.8µM*	i	-8.3%	i
CCCSCCCNC(=O)C1CCN(C(=O)c2cc3sccc3n2C)CC1	u	i	x	i
O=C1NC[C@H](c2ccccc2)OC(=O)[C@H](Cc2ccc(F)cc2)CC/C=C/C[C@H]1CC(=O)N(CCO)Cc1ccccc1	6.5%	31.6µM*	-1.0%	i
COc1nnc(-c2ccc(N3CCCCC3)c(NC(C)=O)c2)c2ccccc12	22.4µM*	i	6.0%	i
COCCN(CCOC)c1ncnc2c1c(-c1ccccc1)cn2-c1ccc(C)c(Cl)c1	25.1µM*	i	x	i
COc1ccc(Cl)cc1-c1cc(C(=O)NCc2ccco2)[nH]n1	u	i	12.8%	i
O=C1C(SCCO)=C(SCCO)C(=O)c2ccccc21	22.4µM*	i	-80.3%	i
SMILES	TDP43 rescue	FUS suppressor	aSyn yeast inh	Abeta rescue
CC(Cc1cccs1)NC(=S)Nc1ccc(Cl)c(Cl)c1 (stereo not drawn)	-16.7%[0.397 µM]	i	-0.3%	11.2µM*
COC(=O)[C@]12C[C@H](CC(=O)N3CCCC3)C(=O)N(Cc3ccco3)C1=C[C@H](COCc1ccccc1)O[C@@H]2C	x	i	x	x
CC1(C)NC(=O)N(CCCOc2ccc(Br)cc2Cl)C1=O	5.1%	u	-3.6%	i
CCCCNC(=O)C1(C(=O)c2ccc(OC)cc2)CC(c2ccccn2)=NO1 (stereo not drawn)	x	i	x	x
COc1cc2c(cc1OC)CSC1C(=O)N(C)C(SC2)C(=O)N1C	x	i	x	x
CCn1c(SCC(=O)Nc2ccc(C(=O)OC)cc2)nnc1-c1cccc(Cl)c1	x	i	x	x
COc1cc2c(cc1NC(=O)CSc1nnc(-c3cnccn3)n1-c1ccc(C)cc1)oc1ccccc12	x	17.8µM*	x	x
CCn1c(=O)c2cc(C(=O)N3CCOCC3)sc2c2ccccc21	22.9%	i	-0.1%	i
COC(=O)c1ccccc1NC(=O)c1c(Br)cnn1C	21.3%	i	1.0%	i
